Measured values reported in paper PMC5515408, “Sequence-specific DNA binding by MYC/MAX to low-affinity non-E-box motifs”.
In all, about 4,500 sequences were measured (“log2 normalized fluorescence”: median about -0.34, highest 2% from about 3.3 on). The entries come from a sample that favours the highest values as a whole.

Molecular target: MAX:MAX (p21) (human, UniProt P61244-2 1-151)
Assay: protein-binding microarray (anti-MAX antibody); PBM: 15 mM Tris-HCl pH 7.5, 100 mM KCl, 0.075% NP40, 7.5 mM beta-mercaptoethanol, 375 ng/ul BSA, 8 ng/ul poly(dA-dT):(dA-dT), 550 ng complex, 60 min, room tempe; high values mean tight binding
Conditions: protein: recombinant; tags: 6xHis; chain copies: 2; label: 3' end of printed strand (linker) attached to glass slide; dsDNA, one strand shown
Procedure, shortened: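 For each of ~5000 unique double-stranded 12-nt sequences, spotted in triplicate on a custom Agilent glass array, binding of His-tagged human MYC:MAX or MAX:MAX dimers is reported as log2 normalized fluorescence. The dimers (550 ng, E. coli-expressed) were incubated for 60 min at room temperature in Tris-KCl buffer, pH 7.5, with NP40, BSA and poly(dA-dT) competitor. Detection used anti-MAX and secondary antibodies with a 543 nm scan.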

Chain of MAX:MAX (p21) (P61244 other isoform, or with tags, fused parts or gaps): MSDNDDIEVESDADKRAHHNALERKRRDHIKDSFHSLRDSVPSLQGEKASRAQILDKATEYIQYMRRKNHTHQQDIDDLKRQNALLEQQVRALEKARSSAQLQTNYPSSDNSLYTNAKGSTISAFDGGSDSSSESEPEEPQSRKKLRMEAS

Sequence | binding signal
CCGGCTGAGCACAAGTATTAATAGCTAAGATTACTATATCGACG | 0.993 log2 normalized fluorescence
CCGGCTGCCGCGTGGTATTAATAGCTAAGATTACTATATCGACG | 3.21 log2 normalized fluorescence
CCGGCAGCCACGTGGTATTAATAGCTAAGATTACTATATCGACG | 3.13 log2 normalized fluorescence
CCGGCCGACACGCGGTTTTAATAGCTAAGATTACTATATCGACG | 3.18 log2 normalized fluorescence
CCGGCTGACACACGTTATTAATAGCTAAGATTACTATATCGACG | 2.37 log2 normalized fluorescence
CCGGCCTCCACGTGGTATTAATAGCTAAGATTACTATATCGACG | 2.94 log2 normalized fluorescence
CCGGCTGACCACAAGTATTAATAGCTAAGATTACTATATCGACG | 1.12 log2 normalized fluorescence
CCGGCTGACACGTGTGCTTAATAGCTAAGATTACTATATCGACG | 3.4 log2 normalized fluorescence
CCGGCTGACACGTGGTATTAATAGCTAAGATTACTATATCGACG | 3.19 log2 normalized fluorescence
CCGGCTGAGGAGAGGTATTAATAGCTAAGATTACTATATCGACG | -0.732 log2 normalized fluorescence
CCGGCACACACGTGGTATTAATAGCTAAGATTACTATATCGACG | 3.32 log2 normalized fluorescence
CCGGCTGACACGTGACTTTAATAGCTAAGATTACTATATCGACG | 3.21 log2 normalized fluorescence
CCGGCTGACACTACGTATTAATAGCTAAGATTACTATATCGACG | -0.11 log2 normalized fluorescence
CCGGCCAGCACGTGGTATTAATAGCTAAGATTACTATATCGACG | 3.24 log2 normalized fluorescence
CCGGCTGACACGTGGATTTAATAGCTAAGATTACTATATCGACG | 3.24 log2 normalized fluorescence
CCGGCTGACACGTGCCCTTAATAGCTAAGATTACTATATCGACG | 3.16 log2 normalized fluorescence
CCGGCGGACACGTGCTATTAATAGCTAAGATTACTATATCGACG | 3.15 log2 normalized fluorescence
CCGGCTGAGATGGAGTATTAATAGCTAAGATTACTATATCGACG | -0.522 log2 normalized fluorescence
CCGGCTGAGAGCCTGTATTAATAGCTAAGATTACTATATCGACG | -0.287 log2 normalized fluorescence
CCGGCCAACACGTGGTATTAATAGCTAAGATTACTATATCGACG | 3.22 log2 normalized fluorescence
CCGGCGGTCACGTGGTATTAATAGCTAAGATTACTATATCGACG | 3.37 log2 normalized fluorescence
CCGGCTATCACGTGGGATTAATAGCTAAGATTACTATATCGACG | 3.05 log2 normalized fluorescence
CCGGCGCTCACGTGGTATTAATAGCTAAGATTACTATATCGACG | 3.34 log2 normalized fluorescence
CCGGCTGAGGGAGCGTATTAATAGCTAAGATTACTATATCGACG | -0.434 log2 normalized fluorescence
CCGGCCTTCACGTGGTATTAATAGCTAAGATTACTATATCGACG | 3.1 log2 normalized fluorescence
CCGGCTGACACTTGGTTTTAATAGCTAAGATTACTATATCGACG | 0.395 log2 normalized fluorescence
CCGGCTGACACGTAACATTAATAGCTAAGATTACTATATCGACG | 1.37 log2 normalized fluorescence

Sequence | binding signal
CCGGCTGACACGGGTTTTTAATAGCTAAGATTACTATATCGACG | 2.09 log2 normalized fluorescence
CCGGCTCCCACGTGGTATTAATAGCTAAGATTACTATATCGACG | 3.4 log2 normalized fluorescence
CCGGCTGACACGTGAGCTTAATAGCTAAGATTACTATATCGACG | 3.09 log2 normalized fluorescence
CCGGCTCATACGTGGAATTAATAGCTAAGATTACTATATCGACG | 1.28 log2 normalized fluorescence
CCGGCTGAAGGCACGTATTAATAGCTAAGATTACTATATCGACG | 0.169 log2 normalized fluorescence
CCGGCCGACATGTGGTATTAATAGCTAAGATTACTATATCGACG | 3.18 log2 normalized fluorescence
CCGGCTGCCACGTGTTATTAATAGCTAAGATTACTATATCGACG | 3.28 log2 normalized fluorescence
CCGGCAGACACGTGGTGTTAATAGCTAAGATTACTATATCGACG | 3.28 log2 normalized fluorescence
CCGGCTGACACGTTTAATTAATAGCTAAGATTACTATATCGACG | 2.59 log2 normalized fluorescence
CCGGCTTACATGTGGAATTAATAGCTAAGATTACTATATCGACG | 3.25 log2 normalized fluorescence
CCGGCTGACACGTGGGCTTAATAGCTAAGATTACTATATCGACG | 3.35 log2 normalized fluorescence
CCGGCTGACACGCGGTATTAATAGCTAAGATTACTATATCGACG | 3.1 log2 normalized fluorescence
CCGGCTGACAACACGTATTAATAGCTAAGATTACTATATCGACG | 0.856 log2 normalized fluorescence
CCGGCTGACCCGTGGTATTAATAGCTAAGATTACTATATCGACG | 2.38 log2 normalized fluorescence
CCGGCTGACACGTGTGATTAATAGCTAAGATTACTATATCGACG | 3.24 log2 normalized fluorescence
CCGGCTGACACGTGAGTTTAATAGCTAAGATTACTATATCGACG | 3.25 log2 normalized fluorescence
CCGGCTGACATTTGGTGTTAATAGCTAAGATTACTATATCGACG | -0.316 log2 normalized fluorescence
CCGGCCGCGACGTGGTATTAATAGCTAAGATTACTATATCGACG | 2.79 log2 normalized fluorescence
CCGGCTGACACGTGGTTTTAATAGCTAAGATTACTATATCGACG | 3.37 log2 normalized fluorescence
CCGGCTGACACGTTACATTAATAGCTAAGATTACTATATCGACG | 3.06 log2 normalized fluorescence
CCGGCTGATGTTTTGTATTAATAGCTAAGATTACTATATCGACG | -0.281 log2 normalized fluorescence
CCGGCTGACACGTGTGGTTAATAGCTAAGATTACTATATCGACG | 3.39 log2 normalized fluorescence
CCGGCTGACACGTGATGTTAATAGCTAAGATTACTATATCGACG | 3.13 log2 normalized fluorescence
CCGGCTGACACGTGACGTTAATAGCTAAGATTACTATATCGACG | 3.23 log2 normalized fluorescence
CCGGCTCGGACGTGGTATTAATAGCTAAGATTACTATATCGACG | 1.17 log2 normalized fluorescence
CCGGCTGAGTTGAGGTATTAATAGCTAAGATTACTATATCGACG | -0.631 log2 normalized fluorescence
CCGGCTGACAGACCGTATTAATAGCTAAGATTACTATATCGACG | 0.179 log2 normalized fluorescence
